Out of some 63,000 compounds screened, about 1,100 (1.7%) were called active. The full list was thinned out, with actives kept by preference. Potency and affinity values are given separately. A number with no mark means an inactive call.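 Rule for the calls: active = compounds whose percent cytotoxicity in the single-dose primary screen, scaled between solvent and toxic-drug controls, exceeds 50; inactive = the rest.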

The nature of this assay: cytotoxicity in KRAS-transformed pancreatic duct cells, primary screen, cell-based, fluorescence, HTS (AID 431).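 Note: 0% = DMSO solvent wells and 100% = doxorubicin-treated wells.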 The settings on record: HPDE-C7K KRASV12 cells, Alamar Blue viability, 48 h; at 10 µM; active compounds read high. (The colour change of resazurin is a common sign of viable cells or microbes.)
As to `Cc1ccc2[nH]c3c(N4CCCCCC4)ncnc3c2c1`, the cytotoxicity was 30.4%.

For `Cc1cc(C)n(-c2nc3c(c(=O)[nH]c(=O)n3C)n2CCc2ccccc2)n1`, the cytotoxicity was 11.3%.

For `CCOC(=O)C1CCCN(c2nc3ccccc3nc2C(C#N)C(=O)OCCOC)C1` (centres undefined), the cytotoxicity is 53.1% (active).

As for `COc1ccc(Cl)cc1NS(=O)(=O)c1ccc(S(=O)(=O)N2CCCC2)cc1`, the cytotoxicity was 19.4%.

Turning to `CCOc1ccc2[nH]c(O)c(NC(C)=O)c2c1`, the cytotoxicity is -16.9%.

Consider `O=C(OC(C(=O)NCC1CCCO1)c1ccccc1F)c1ccco1` (centres undefined), for which the cytotoxicity was 8.7%.

Consider `CCOc1ccccc1N(CC(=O)NC1CCCC1)C(=O)CCCC(=O)Nc1ccccn1`, for which the cytotoxicity is -29.3%.

For the compound `Cc1ccc(Cl)cc1N1CCN(C(=O)c2cc3c(=O)n(C)c4ccccc4c3n2C)CC1`, the cytotoxicity is 38.6%.

With `COCCn1cnc2c(c1=O)c1nc3ccccc3nc1n2/N=C/c1cccc(OC)c1OC`, the cytotoxicity is 9.4%.

For `CCOc1ccc(S(=O)(=O)Nc2cc(OC)ccc2OC)cc1`, the cytotoxicity was 75.9% (active).

Take `Cc1ccc(S(=O)(=O)c2cc3c(=O)n4ccccc4nc3n(Cc3ccco3)c2=N)cc1`: the cytotoxicity is 30.2%.

`Cc1cc2nc(NC3=NCN(Cc4ccc5c(c4)OCO5)CN3)nc(C)c2cc1C`: the cytotoxicity was 90% (active).

With `Nc1ccc(-c2nc3ccc(-c4nc5ccccc5o4)cc3[nH]2)cc1`, the cytotoxicity was 66.5% (active).

Take `Cc1csc(NC(=O)c2nc(-c3ccccc3)n(-c3ccccc3)n2)n1`: the cytotoxicity was -19.1%.

As for `COc1ccccc1-c1nnc(NC(=O)c2ccc(S(=O)(=O)N(C)Cc3ccccc3)cc2)o1`, the cytotoxicity is 64.9% (active).

Turning to `CC1(C)CC(=O)C2=C(C1)Nc1ccccc1NC2c1ccccn1` (centres undefined), the cytotoxicity is -20%.

Turning to `COCCN(C(=O)CCC(=O)Nc1cccnc1)C(C(=O)NC1CCCCC1)c1ccccc1` (centres undefined), the cytotoxicity is -2.1%.

For `CO[C@H]1C[C@@H]2CC[C@@H](C)[C@@](O)(O2)C(=O)C(=O)N2CCCC[C@H]2C(=O)O[C@H]([C@H](C)C[C@@H]2CC[C@@H](O)[C@H](OC)C2)CC(=O)[C@H](C)C=C(C)[C@@H](O)[C@@H](OC)C(=O)[C@H](C)C[C@H](C)C=CC=CC=C1C`, the cytotoxicity is 91% (active).

In the case of `O=C(/C=C/N1CCOCC1)c1coc2ccccc12`, the cytotoxicity is -4.5%.

With `Cn1nc(CC(=O)Nc2cccc3ncccc23)c2ccccc2c1=O`, the cytotoxicity was -4.3%.

`CCc1ccccc1N(C(=O)c1cccs1)C1C=CS(=O)(=O)C1` (centres undefined): the cytotoxicity is -8.1%.

`O=C(c1ccco1)N1c2ccccc2Sc2ccccc21`: the cytotoxicity was 4.1%.

With `CCOc1ccccc1NC(=O)Cn1nnc(C(=O)NCc2ccco2)c1N`, the cytotoxicity was 55.3% (active).

Regarding `COc1cc(NS(=O)(=O)c2ccc(C)cc2C)cc(OC)c1OC`, the cytotoxicity was 30.3%.

With `Cc1ccc(C(=O)CSC2=C(C#N)C(c3ccco3)C3=C(CC(C)(C)CC3=O)N2)cc1` (centres undefined), the cytotoxicity was 18.2%.

For the compound `CCc1nc(SCC(=O)c2ccc(C)c(C)c2)n[nH]1`, the cytotoxicity was -2.5%.

For `CCn1c(=NC(=O)CSC(C)=O)sc2cc(F)ccc21`, the cytotoxicity was -9.8%.

Regarding `O=C(Nc1ccc(F)cc1)N1CCN(C/C=C/c2ccccc2)CC1`, the cytotoxicity is 25.8%.

On to `COc1ccc2c(c1)C(=O)CC(c1ccccc1F)O2` (centres undefined), for which the cytotoxicity is 7.5%.

In the case of `CNCCCC1c2ccccc2C=Cc2ccccc21`, the cytotoxicity was 10.4%.

With `Cc1cccn2c(=O)c3cc(C(=O)N4c5ccccc5CC4C)n(C)c3nc12` (centres undefined), the cytotoxicity was 77.7% (active).

`CN(C)c1ccc(-c2nn3c(-c4ccccc4Cl)nnc3s2)cc1`: the cytotoxicity was 57.1% (active).

In the case of `O=c1c2ccccc2nc(-c2ccccc2)n1CCCn1ccnc1`, the cytotoxicity is -22.7%.

For the compound `CCCCn1c(-c2nonc2NC(=O)c2ccccc2Cl)nc2ccccc21`, the cytotoxicity is 53.9% (active).

Take `COc1ccc(CCNc2c(C)c(C)nc3ncnn23)cc1`: the cytotoxicity is 33.4%.

Consider `Cc1cc(N2CCC(C(=O)Nc3ccc(F)cc3)CC2)nc(-c2ccccc2)n1`, for which the cytotoxicity was -0.7%.

For `COCc1[nH]nc2c1C1(C(=O)Nc3ccc(F)cc31)C(C#N)=C(N)O2` (centres undefined), the cytotoxicity was -38.8%.

In the case of `CC1(C)Cc2c(C#N)c(NCCN3CCOCC3)nc(-c3ccco3)c2CO1`, the cytotoxicity was 8.7%.

With `CCn1c(=O)c(C(=O)NCCc2ccccc2)c(O)c2ccccc21`, the cytotoxicity was -11.5%.

For `CCCC(=O)N1CCN(c2ccc(NC(=O)c3cc4ccccc4o3)cc2)CC1`, the cytotoxicity was -19%.

For the compound `O=C(c1cccc(Cl)c1)N1CCN(c2ccccn2)CC1`, the cytotoxicity was -21.5%.

In the case of `O=C(Nc1cccc(-c2nc3ccccc3[nH]2)c1)c1ccco1`, the cytotoxicity was 9.8%.

For `O=C1SC(SCc2ccccc2)=N/C1=C\c1ccco1`, the cytotoxicity is 42.6%.

In the case of `N=c1n(Cc2ccccc2)c2ccccc2n1CC(O)COc1ccccc1` (centres undefined), the cytotoxicity was 53% (active).

Take `CCCCOC(=O)CSc1nc(N)c(C#N)c(-c2ccc(OCC)cc2)c1C#N`: the cytotoxicity is 17%.

Turning to `C=CCNc1nc(NCc2ccccc2)c(C#N)c2c1CN(C)CC2`, the cytotoxicity is 19.2%.

On to `CC(C)CCNc1ncnc2c1nnn2Cc1ccccc1Cl`, for which the cytotoxicity was -8.2%.

Regarding `COc1cc2nc(CC(C)C)n(NC(=O)c3ccccc3)c(=O)c2cc1OC`, the cytotoxicity is -0.2%.

Take `CCSC1=C(C#N)C2(CCCC2)C(C#N)=C(N)N1`: the cytotoxicity was 18.9%.

With `CC(=O)c1c(C)[nH]c(C(=O)N2CCCCCC2)c1C`, the cytotoxicity is -5.8%.

Take `COc1cc(C2Nc3cccc4cccc(c34)N2)cc(OC)c1OC(C)=O`: the cytotoxicity is 83.6% (active).

Consider `COc1cccc(NC(=O)CN2CCN(S(=O)(=O)c3ccc(C(C)C)cc3)CC2)c1`, for which the cytotoxicity was -4.2%.

For `Cc1nnc(SCCn2c(N3CCN(C)CC3)nc3c2c(=O)n(C)c(=O)n3C)s1`, the cytotoxicity is 3.6%.

Take `CC(=O)OC[C@H]1O[C@@H](n2ccc(=O)[nH]c2=S)C(OC(C)=O)C1OC(C)=O` (some centres undefined): the cytotoxicity is 4.5%.

Take `CC(=O)c1cc2c(cc1NS(=O)(=O)c1ccc3c(c1)OCCO3)OCO2`: the cytotoxicity was 37.2%.

For `CCOc1ccc(Cc2nn[nH]n2)cc1`, the cytotoxicity is -19.6%.

With `CCOc1ccccc1Oc1coc2cc(O)ccc2c1=O`, the cytotoxicity is -11.5%.

Turning to `C=CCNC(=O)c1c(N)n(-c2ccc3c(c2)OCO3)c2nc3ccccc3nc12`, the cytotoxicity was -6.4%.

`Cc1nnc(SCCn2c(N3CCCC(C)C3)nc3c2c(=O)n(C)c(=O)n3C)s1` (centres undefined): the cytotoxicity was 6.4%.

As for `CC(C)(C)c1ccc(C(=O)N2CCC(C(=O)NCC3CCCO3)CC2)cc1` (centres undefined), the cytotoxicity was -1.9%.

For `CN1CCN(C2=C(Cl)C(=O)N(C3CCCCC3)C2=O)CC1`, the cytotoxicity is 3%.

With `CCc1nc(OCCN(C)C)c2oc3ccccc3c2n1`, the cytotoxicity was -2.7%.

Regarding `CN1CCN(c2nc(-c3cccs3)cc(C(F)(F)F)n2)CC1`, the cytotoxicity is 3.2%.

With `C=CCn1c(SCC(=O)NC(=O)NCc2ccco2)nc2sc(C)c(C)c2c1=O`, the cytotoxicity is 4.8%.

As for `Cc1cc(S(=O)(=O)NCCN2CCOCC2)c(C)s1`, the cytotoxicity is 1.5%.

As to `COc1ccccc1NC(=O)Nc1ccc2c(c1)OCCO2`, the cytotoxicity was -11.4%.

Consider `Cc1ccc2c(c1)c1c3n2CC(=C2C(=O)OC(C)(C)OC2=O)NC3CCC1` (centres undefined), for which the cytotoxicity was 33.1%.

Turning to `Cc1onc(-c2ccccc2)c1C(=O)OCC(=O)Nc1ccc2c(c1)OCO2`, the cytotoxicity was 1.3%.

As to `Cc1ccc(-n2ncc(C(=O)N3CCc4ccccc4C3)c2NC(=O)c2ccco2)cc1C`, the cytotoxicity was 80.3% (active).

`CC1N=C2c3ccccc3N=C(SCc3cc(=O)n4cc(Cl)ccc4n3)N2C1=O` (centres undefined): the cytotoxicity is 5.7%.

In the case of `Cc1ccc(C(C)C)cc1S(=O)(=O)NCc1cccnc1`, the cytotoxicity is 0.8%.

As to `C=CCn1cnc2c(c1=O)c1nc3ccccc3nc1n2-c1ccc(Cl)cc1`, the cytotoxicity is 0.8%.

In the case of `O=C(Cc1coc2ccc3ccccc3c12)N1CCN(c2ncccn2)CC1`, the cytotoxicity is 0.6%.

Regarding `COc1ccc2c(c1OC)C(=O)N1c3ccccc3C(=O)N(c3ccccc3)C21` (centres undefined), the cytotoxicity is 38.7%.

Take `CCNc1nc(NC(C)C)nc(N(C#N)CCOc2ccc(Cl)cc2Cl)n1`: the cytotoxicity is 109% (active).

On to `O=C(N1CCOCC1)N1CCN(S(=O)(=O)N2CCOCC2)CC1`, for which the cytotoxicity was -4.2%.

`CCSc1nc2c(c(=O)n(C)c(=O)n2C)n1Cc1ccc(Cl)cc1`: the cytotoxicity is 1.1%.

Regarding `CCCCn1c(NC(=O)c2ccccc2)c(C#N)c2nc3ccccc3nc21`, the cytotoxicity was 112% (active).

In the case of `O=C(NCc1ccccc1Cl)C1CCN(S(=O)(=O)N2CCCCC2)CC1`, the cytotoxicity is -3.6%.

Turning to `COc1cc(-c2nnc3sc(-c4ccncc4)nn23)cc(OC)c1OC`, the cytotoxicity was -1.5%.

For the compound `C=CCn1c(SCc2csc(C)n2)nc2scc(-c3ccc(C)o3)c2c1=O`, the cytotoxicity was 80.2% (active).

As to `C/C(CC1(O)/C(=N/O)CCc2nonc21)=N\O` (centres undefined), the cytotoxicity is -0.9%.

Consider `C=CCOC(=O)c1[nH]c2c(c1C)C(=O)CC(c1ccco1)C2` (centres undefined), for which the cytotoxicity was 67.6% (active).

In the case of `O=C(NCc1ccco1)C(c1cccnc1)N(C(=O)Cn1nnc2ccccc21)c1ccc(F)cc1` (centres undefined), the cytotoxicity was 9.8%.

In the case of `O=C1CCCc2c1[nH]c1ccccc21`, the cytotoxicity is -0.9%.

Regarding `Oc1cccc(-c2nc3ccccc3s2)c1`, the cytotoxicity is 0.9%.

Turning to `N#C/C(Cn1c[n+](NC(=O)Nc2ccccc2)cn1)=N/O`, the cytotoxicity was -6.9%.

`N#CCCN1CCN(S(=O)(=O)c2ccc(S(=O)(=O)N3CCCCCC3)cc2)CC1`: the cytotoxicity was 0.7%.

As for `CCOC(=O)c1c(N)sc(C(=O)N2CCOCC2)c1C`, the cytotoxicity is -10.1%.

Regarding `Nc1nncn1C(=O)c1cccs1`, the cytotoxicity was 9.5%.

Regarding `COC(=O)c1ccccc1NC(=O)CN1CCC(n2nnc3cc(C)ccc32)CC1`, the cytotoxicity is 7.1%.

Turning to `COc1ccccc1C1=NOC(Cn2c(=O)c3c(ncn3C)n(C)c2=O)C1` (centres undefined), the cytotoxicity is -17.3%.

Regarding `Clc1ccc(NC2=NCCC2)cc1Cl`, the cytotoxicity was -1.4%.

Regarding `O=C(Cc1cccs1)NCc1ccco1`, the cytotoxicity was 6.7%.

The values above are taken from PubChem BioAssay AID431 (Sanford-Burnham Center for Chemical Genomics, 2006).
